Experimental data reported in PubChem BioAssay (NCI).
About 83,000 compounds went through this panel and 20% of them were active in at least one assay; those are over-represented in the sample as a whole.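 Each cell line was grown in a 96-well plate and treated with one concentration of compound for 48 hours. Values below 10 were considered active.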 The source made the active and inactive calls.

Experiments:
Assay in all cases: NCI-60 one-dose screen, 48 h (100 = growth as untreated, 0 = no growth, -100 = all killed)
Settings in all cases: 10 µM unless noted
NCI-H23 lung = system: NCI-H23 lung
NCI-H226 lung = system: NCI-H226 lung
NCI-H322M lung = system: NCI-H322M lung
HOP-62 NSCLC = system: HOP-62 NSCLC
NCI-H460 lung = system: NCI-H460 lung
HOP-92 NSCLC = system: HOP-92 NSCLC
NCI-H522 lung = system: NCI-H522 lung
A549/ATCC NSCLC = system: A549/ATCC NSCLC
786-0 renal = system: 786-0 renal
COLO 205 colon = system: COLO 205 colon

Measured: growth

COc1ccc(C2=CN3CC=CCC3CC2=O)cc1 (stereo not given)
inactive: NCI-H23 lung 106% | NCI-H226 lung 99.9% | NCI-H322M lung 113% | HOP-62 NSCLC 87.8% | NCI-H460 lung 108% | HOP-92 NSCLC 92.1% | NCI-H522 lung 66.9% | A549/ATCC NSCLC 75% | 786-0 renal 101% | COLO 205 colon 113%

Cc1cc2oc(=O)cc(CP(=O)(O)O)c2cc1O
inactive: NCI-H23 lung 100% | NCI-H226 lung 102% | NCI-H322M lung 91.2% | HOP-62 NSCLC 97.3% | NCI-H460 lung 103% | HOP-92 NSCLC 100% | NCI-H522 lung 93.9% | A549/ATCC NSCLC 99.9% | 786-0 renal 105% | COLO 205 colon 104%

CCCCCCCC/C=C\CCCCCCCCOc1ccc(CC(=O)NCC[N+](C)(C)C)cc1
inactive: NCI-H23 lung 67.2% | NCI-H226 lung 70% | NCI-H322M lung 85.6% | HOP-62 NSCLC 24.3% | NCI-H460 lung 29.9% | HOP-92 NSCLC 62.3% | NCI-H522 lung 50.7% | A549/ATCC NSCLC 74.1% | 786-0 renal 59.6%
active: COLO 205 colon -69.1%

COc1ccc2c(c1)c(-c1cc(-c3cn(C)c4ccc(OC)cc34)on1)cn2C
inactive: NCI-H23 lung 84.1% | NCI-H226 lung 88% | NCI-H322M lung 96.6% | HOP-62 NSCLC 141% | NCI-H460 lung 109% | HOP-92 NSCLC 59% | NCI-H522 lung 90.2% | A549/ATCC NSCLC 109% | 786-0 renal 102% | COLO 205 colon 112%

Cc1nc2ccccc2c(/C=C/c2ccc(C(F)(F)F)cc2)c1C(=O)/C=C/c1ccccc1
inactive: NCI-H322M lung 20.5% | HOP-92 NSCLC 16.5%
active: NCI-H23 lung -12.9% | NCI-H226 lung -0.692% | HOP-62 NSCLC -34.8% | NCI-H460 lung -74.9% | NCI-H522 lung -61.9% | A549/ATCC NSCLC 6.27% | 786-0 renal -14.1% | COLO 205 colon -54.6%

N#Cc1c(-c2ccccc2)cc(-c2ccccc2)n(CCCC(=O)NO)c1=O
active: NCI-H460 lung 8.19%
inactive: NCI-H23 lung 31.2% | NCI-H226 lung 13% | NCI-H322M lung 35.3% | HOP-62 NSCLC 22.2% | HOP-92 NSCLC 30.4% | NCI-H522 lung 21.8% | A549/ATCC NSCLC 22.8% | 786-0 renal 17.7% | COLO 205 colon 18.3%

O=C(O)c1cn(C2CC2)c2cc(N3CCN(C(=O)N/N=C/c4ccccc4)CC3)c(F)cc2c1=O
inactive: NCI-H23 lung 97.1% | NCI-H226 lung 88% | NCI-H322M lung 100% | HOP-62 NSCLC 107% | NCI-H460 lung 109% | HOP-92 NSCLC 89% | NCI-H522 lung 78% | A549/ATCC NSCLC 106% | 786-0 renal 93.6% | COLO 205 colon 114%

COc1ccc2cc(-c3ccc(-c4ccc(C(=N)N)s4)s3)ccc2c1
inactive: NCI-H226 lung 97% | NCI-H322M lung 22.6% | HOP-92 NSCLC 65.5%
active: NCI-H23 lung 0.368% | HOP-62 NSCLC -8.34% | NCI-H460 lung -59.8% | NCI-H522 lung -46.7% | A549/ATCC NSCLC -18.9% | 786-0 renal -53.6% | COLO 205 colon -4.44%

CC/C(Cc1ccccc1)=C(\c1ccc(OCCN2CCCCCC2)cc1)c1ccc(OC(=O)NCc2ccccc2)cc1
inactive: NCI-H23 lung 74.9% | NCI-H226 lung 90% | NCI-H322M lung 96.6% | HOP-62 NSCLC 82.8% | HOP-92 NSCLC 56% | NCI-H522 lung 84.7% | A549/ATCC NSCLC 64.4% | 786-0 renal 58.4%
active: NCI-H460 lung 5.51% | COLO 205 colon -24.2%

Cc1cc(C(=O)Nc2cc(Nc3ncccc3-c3ncnc4nc[nH]c34)ccc2F)cc(C(F)(F)F)c1
inactive: NCI-H23 lung 25.2% | NCI-H226 lung 39.9% | NCI-H322M lung 106% | HOP-62 NSCLC 38.5% | NCI-H460 lung 48.8% | NCI-H522 lung 63.1% | A549/ATCC NSCLC 55.7% | 786-0 renal 63.5% | COLO 205 colon 13.4%
active: HOP-92 NSCLC -5.43%

COc1cc(C2Cc3ncccc3-c3[nH]c(=O)c4cccnc4c32)cc(OC)c1OC (stereo not given)
inactive: NCI-H23 lung 35.3% | NCI-H226 lung 62.8% | NCI-H322M lung 55.5% | HOP-62 NSCLC 21.7% | HOP-92 NSCLC 67.5% | A549/ATCC NSCLC 20.4% | 786-0 renal 33%
active: NCI-H460 lung 9.39% | NCI-H522 lung -31% | COLO 205 colon -20%

COc1cc(OC)cc(C2C(C#N)=C(N)Oc3c2ccc2ccc(O)cc32)c1 (stereo not given)
active: NCI-H460 lung 3.85% | NCI-H522 lung 1.5% | A549/ATCC NSCLC 6.38% | COLO 205 colon -42%
inactive: NCI-H23 lung 14.9% | NCI-H226 lung 38.2% | NCI-H322M lung 30.9% | HOP-62 NSCLC 23.3% | HOP-92 NSCLC 13.4% | 786-0 renal 12.7%

COC(=O)/C=C1/SC(=Nc2cccc(Cl)c2)N(CCc2c[nH]c3ccc(O)cc23)C1=O
inactive: NCI-H23 lung 51.1% | NCI-H226 lung 81.3% | NCI-H322M lung 98.6% | HOP-62 NSCLC 15.4% | NCI-H460 lung 37% | HOP-92 NSCLC 40.7% | NCI-H522 lung 11% | A549/ATCC NSCLC 78.9% | 786-0 renal 19.1% | COLO 205 colon 90.3%

CCN(C(=O)N1CCN(c2cc3c(cc2F)c(=O)c(C(=O)O)cn3C2CC2)CC1)c1nc(-c2ccc(C)cc2)cs1
active: NCI-H23 lung 6.95% | NCI-H226 lung 3.21% | HOP-62 NSCLC 5.92% | NCI-H460 lung 8.41% | HOP-92 NSCLC -12% | NCI-H522 lung 3.2% | COLO 205 colon -21.2%
inactive: NCI-H322M lung 10.3% | A549/ATCC NSCLC 16.1% | 786-0 renal 15.6%

COc1ccc(Cn2cc(C(=O)N=Nc3c(O)[nH]c4c(Cl)cccc34)nn2)cc1
inactive: NCI-H23 lung 99.3% | NCI-H226 lung 102% | NCI-H322M lung 101% | HOP-62 NSCLC 110% | NCI-H460 lung 99.7% | HOP-92 NSCLC 105% | NCI-H522 lung 84% | A549/ATCC NSCLC 102% | 786-0 renal 106% | COLO 205 colon 114%

Cn1cc(/C=C2/C(=O)Nc3ccccc32)c2ccccc21
inactive: NCI-H23 lung 73.4% | NCI-H226 lung 70.6% | NCI-H322M lung 91.5% | HOP-62 NSCLC 76.8% | NCI-H460 lung 92.4% | HOP-92 NSCLC 87.4% | NCI-H522 lung 77.8% | A549/ATCC NSCLC 86.2% | 786-0 renal 98.4% | COLO 205 colon 91.7%

CCNC(=O)Oc1ccc(/C(=C(/C)Cc2ccc(OC)cc2)c2ccc(OCCN3CCCC3)cc2)cc1
inactive: NCI-H23 lung 86.6% | NCI-H226 lung 90.1% | NCI-H322M lung 89% | HOP-62 NSCLC 93% | NCI-H460 lung 55.9% | HOP-92 NSCLC 61.8% | NCI-H522 lung 78.9% | A549/ATCC NSCLC 66.4% | 786-0 renal 68% | COLO 205 colon 33.4%

Cn1cc(C(=O)c2nc(-c3c[nH]c4ccc(Br)cc34)no2)c2cc(Br)ccc21
inactive: NCI-H23 lung 83% | NCI-H226 lung 102% | NCI-H322M lung 73.4% | HOP-62 NSCLC 78.4% | NCI-H460 lung 12.5% | HOP-92 NSCLC 83.9% | NCI-H522 lung 84.2% | A549/ATCC NSCLC 32.1% | 786-0 renal 99.4% | COLO 205 colon 93.3%

CCOC(=O)c1c(NC(=O)c2ccc(C(C)(C)C)cc2)sc2cc(O)ccc12
inactive: NCI-H23 lung 89.8% | NCI-H226 lung 87.9% | NCI-H322M lung 87.1% | HOP-62 NSCLC 95.8% | NCI-H460 lung 98.1% | HOP-92 NSCLC 96.8% | NCI-H522 lung 96.1% | A549/ATCC NSCLC 91.9% | COLO 205 colon 110%
active: 786-0 renal -92%

c1ccc(CCc2ccccc2-c2cc(-c3ccccc3)on2)cc1
inactive: NCI-H23 lung 75.1% | NCI-H226 lung 96.5% | NCI-H322M lung 87% | HOP-62 NSCLC 96.5% | NCI-H460 lung 82.4% | HOP-92 NSCLC 103% | NCI-H522 lung 80.1% | A549/ATCC NSCLC 97.7% | 786-0 renal 94.5% | COLO 205 colon 100%

CN1CCN(CCCOC(=O)c2c3c(n4ccccc24)C(=O)c2ncccc2C3=O)CC1
inactive: NCI-H226 lung 15.7% | NCI-H322M lung 28.5% | HOP-92 NSCLC 14.8%
active: NCI-H23 lung -30.6% | HOP-62 NSCLC -34.9% | NCI-H460 lung -15.1% | NCI-H522 lung -87.1% | A549/ATCC NSCLC -47.9% | 786-0 renal 1.4% | COLO 205 colon -93.2%

COc1ccc2c(c1)c(-c1nonc1-c1cn(C)c3ccc(OC)cc13)cn2C
inactive: NCI-H23 lung 59.2% | NCI-H226 lung 75.1% | NCI-H322M lung 71.1% | HOP-62 NSCLC 32.4% | NCI-H460 lung 12.6% | HOP-92 NSCLC 55.6% | NCI-H522 lung 18.5% | A549/ATCC NSCLC 39.2% | 786-0 renal 54.5% | COLO 205 colon 32.9%

O=C(CN1CCN(c2cc3c(cc2F)c(=O)c(C(=O)O)cn3C2CC2)CC1)N/N=C/c1ccncc1
inactive: NCI-H23 lung 102% | NCI-H226 lung 100% | NCI-H322M lung 96.3% | HOP-62 NSCLC 92.2% | NCI-H460 lung 106% | HOP-92 NSCLC 94.1% | NCI-H522 lung 96.5% | A549/ATCC NSCLC 86.8% | 786-0 renal 90.8% | COLO 205 colon 108%

COc1ccc(C/C(C)=C(/c2ccc(OCCN3CCCCCC3)cc2)c2ccc(OC(=O)NCc3ccccc3)cc2)cc1
inactive: NCI-H23 lung 86.4% | NCI-H226 lung 101% | NCI-H322M lung 93.2% | HOP-62 NSCLC 91.1% | NCI-H460 lung 70.7% | HOP-92 NSCLC 56% | NCI-H522 lung 75.2% | A549/ATCC NSCLC 77% | 786-0 renal 83.5% | COLO 205 colon 85.7%

Cc1ccc(S(=O)(=O)n2cc(C3C(Cl)C(=O)N3c3ccc(N4CCOCC4=O)cc3)c3ccccc32)cc1 (stereo not given)
inactive: NCI-H23 lung 52.5% | NCI-H226 lung 72.3% | NCI-H322M lung 86.7% | HOP-62 NSCLC 67.6% | NCI-H460 lung 97.2% | HOP-92 NSCLC 49.8% | NCI-H522 lung 63.7% | A549/ATCC NSCLC 79.6% | 786-0 renal 86% | COLO 205 colon 108%

O=C(Cn1cc(CN2C(=O)c3ccccc3S2(=O)=O)nn1)Nc1cccc(Cl)c1
inactive: NCI-H23 lung 97.1% | NCI-H226 lung 117% | NCI-H322M lung 99% | HOP-62 NSCLC 125% | NCI-H460 lung 111% | HOP-92 NSCLC 105% | NCI-H522 lung 93.9% | A549/ATCC NSCLC 111% | 786-0 renal 115% | COLO 205 colon 114%

O=C1c2cccnc2C(=O)c2c1c(C(=O)OCCCN1CCCCC1)c1ccccn21
active: NCI-H23 lung -48.5% | NCI-H226 lung -18.4% | NCI-H322M lung -18.1% | HOP-62 NSCLC -31.9% | NCI-H460 lung -63.3% | HOP-92 NSCLC -8.21% | NCI-H522 lung -80% | A549/ATCC NSCLC -63.8% | 786-0 renal -62.6% | COLO 205 colon -79%
